Test results: ChEMBL document CHEMBL2218924, “A broad activity screen in support of a chemogenomic map for kinase signalling research and drug discovery” (Biochem J, 2013)

Columns and labels:
[1] = molecular target: T1, Serine/threonine-protein kinase TBK1 (Homo sapiens) (UniProt Q9UHD2); details: at 1 µM
T1 sequence (whole entry): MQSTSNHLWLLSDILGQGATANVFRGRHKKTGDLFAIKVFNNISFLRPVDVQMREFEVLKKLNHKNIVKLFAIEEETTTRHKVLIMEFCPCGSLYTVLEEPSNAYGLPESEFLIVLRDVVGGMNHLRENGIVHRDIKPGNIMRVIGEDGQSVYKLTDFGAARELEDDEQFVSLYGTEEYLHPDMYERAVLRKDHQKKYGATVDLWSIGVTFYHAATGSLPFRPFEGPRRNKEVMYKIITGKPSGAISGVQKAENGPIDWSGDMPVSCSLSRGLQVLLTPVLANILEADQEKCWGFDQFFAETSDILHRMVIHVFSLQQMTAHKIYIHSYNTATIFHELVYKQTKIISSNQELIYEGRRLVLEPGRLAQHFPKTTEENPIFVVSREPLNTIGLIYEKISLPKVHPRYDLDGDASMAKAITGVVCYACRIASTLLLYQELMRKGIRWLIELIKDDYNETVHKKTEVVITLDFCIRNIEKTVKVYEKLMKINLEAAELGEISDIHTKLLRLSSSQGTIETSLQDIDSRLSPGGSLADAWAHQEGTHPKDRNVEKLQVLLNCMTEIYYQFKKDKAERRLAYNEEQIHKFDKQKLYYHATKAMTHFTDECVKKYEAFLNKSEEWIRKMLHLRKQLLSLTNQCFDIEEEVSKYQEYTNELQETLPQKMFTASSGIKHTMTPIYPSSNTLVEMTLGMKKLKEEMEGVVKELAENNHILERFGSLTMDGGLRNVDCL

[2] = molecular target: T1, Serine/threonine-protein kinase TBK1 (Homo sapiens); details: at 10 µM
[3] = molecular target: T2, TGF-beta receptor type-1 (Homo sapiens) (UniProt P36897); details: at 1 µM
T2 sequence (whole entry): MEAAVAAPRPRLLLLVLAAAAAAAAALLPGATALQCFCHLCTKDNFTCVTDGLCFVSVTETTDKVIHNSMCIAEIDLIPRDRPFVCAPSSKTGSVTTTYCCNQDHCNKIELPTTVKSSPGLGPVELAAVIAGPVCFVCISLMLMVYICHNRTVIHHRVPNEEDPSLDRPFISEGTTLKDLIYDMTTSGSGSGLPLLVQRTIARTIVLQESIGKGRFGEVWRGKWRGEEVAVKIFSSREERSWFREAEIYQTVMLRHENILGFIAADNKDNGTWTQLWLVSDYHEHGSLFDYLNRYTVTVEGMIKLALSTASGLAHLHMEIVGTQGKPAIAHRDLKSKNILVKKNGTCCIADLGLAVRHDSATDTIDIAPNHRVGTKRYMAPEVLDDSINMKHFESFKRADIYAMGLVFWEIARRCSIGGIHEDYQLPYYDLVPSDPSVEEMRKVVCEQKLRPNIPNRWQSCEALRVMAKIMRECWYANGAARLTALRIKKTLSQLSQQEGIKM

[4] = molecular target: T2, TGF-beta receptor type-1 (Homo sapiens); details: at 10 µM
[5] = molecular target: Insulin-like growth factor 1 receptor (Homo sapiens) (UniProt P08069); details: at 1 µM
[6] = molecular target: Insulin-like growth factor 1 receptor (Homo sapiens) (UniProt P08069); details: at 10 µM
[7] = molecular target: T3, Inhibitor of nuclear factor kappa-B kinase subunit alpha (Homo sapiens) (UniProt O15111); details: at 1 µM
T3 sequence (whole entry): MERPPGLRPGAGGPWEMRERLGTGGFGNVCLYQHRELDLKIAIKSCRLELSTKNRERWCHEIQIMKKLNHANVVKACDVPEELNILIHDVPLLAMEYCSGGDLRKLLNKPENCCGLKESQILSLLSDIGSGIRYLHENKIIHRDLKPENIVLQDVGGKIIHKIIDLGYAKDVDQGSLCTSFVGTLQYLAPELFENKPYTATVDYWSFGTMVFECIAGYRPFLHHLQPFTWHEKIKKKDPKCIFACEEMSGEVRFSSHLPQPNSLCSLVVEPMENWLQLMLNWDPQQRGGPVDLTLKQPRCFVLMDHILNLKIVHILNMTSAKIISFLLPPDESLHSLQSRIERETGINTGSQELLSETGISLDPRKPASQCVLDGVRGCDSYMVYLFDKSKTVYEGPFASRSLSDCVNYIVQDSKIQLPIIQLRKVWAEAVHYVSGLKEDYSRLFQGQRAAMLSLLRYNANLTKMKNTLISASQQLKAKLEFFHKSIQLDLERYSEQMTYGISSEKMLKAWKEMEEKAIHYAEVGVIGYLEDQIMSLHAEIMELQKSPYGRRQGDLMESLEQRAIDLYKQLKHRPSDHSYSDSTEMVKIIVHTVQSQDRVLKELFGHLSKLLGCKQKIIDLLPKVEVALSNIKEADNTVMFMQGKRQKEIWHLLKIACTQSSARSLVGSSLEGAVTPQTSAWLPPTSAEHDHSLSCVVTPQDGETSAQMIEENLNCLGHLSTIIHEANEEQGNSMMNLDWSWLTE

[8] = molecular target: T3, Inhibitor of nuclear factor kappa-B kinase subunit alpha (Homo sapiens); details: at 10 µM
[9] = molecular target: T4, Inhibitor of nuclear factor kappa-B kinase subunit beta (Homo sapiens) (UniProt O14920); details: at 10 µM
T4 sequence (whole entry): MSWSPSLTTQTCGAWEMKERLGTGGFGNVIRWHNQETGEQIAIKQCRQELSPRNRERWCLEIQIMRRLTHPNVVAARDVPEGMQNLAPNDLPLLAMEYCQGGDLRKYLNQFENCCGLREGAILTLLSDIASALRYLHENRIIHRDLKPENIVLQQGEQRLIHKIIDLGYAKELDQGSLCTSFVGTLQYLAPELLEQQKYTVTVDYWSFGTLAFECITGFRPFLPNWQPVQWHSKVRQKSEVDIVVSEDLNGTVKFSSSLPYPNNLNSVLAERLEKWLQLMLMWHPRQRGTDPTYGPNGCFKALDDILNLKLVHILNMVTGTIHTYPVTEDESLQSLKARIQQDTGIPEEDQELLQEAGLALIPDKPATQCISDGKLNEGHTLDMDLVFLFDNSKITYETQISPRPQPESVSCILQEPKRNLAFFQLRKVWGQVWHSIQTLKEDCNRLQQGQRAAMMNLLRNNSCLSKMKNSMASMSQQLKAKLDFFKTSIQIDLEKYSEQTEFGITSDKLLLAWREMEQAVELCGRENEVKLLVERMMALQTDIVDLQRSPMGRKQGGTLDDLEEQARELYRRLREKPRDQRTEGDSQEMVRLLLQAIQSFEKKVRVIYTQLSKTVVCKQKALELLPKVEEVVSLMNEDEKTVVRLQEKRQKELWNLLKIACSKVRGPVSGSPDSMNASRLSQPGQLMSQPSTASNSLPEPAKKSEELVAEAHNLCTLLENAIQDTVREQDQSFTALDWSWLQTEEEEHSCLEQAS

[10] = molecular target: Insulin receptor (Homo sapiens) (UniProt P06213); details: at 1 µM
Insulin receptor (Homo sapiens), sequence (P06213 28-758 limits assumed): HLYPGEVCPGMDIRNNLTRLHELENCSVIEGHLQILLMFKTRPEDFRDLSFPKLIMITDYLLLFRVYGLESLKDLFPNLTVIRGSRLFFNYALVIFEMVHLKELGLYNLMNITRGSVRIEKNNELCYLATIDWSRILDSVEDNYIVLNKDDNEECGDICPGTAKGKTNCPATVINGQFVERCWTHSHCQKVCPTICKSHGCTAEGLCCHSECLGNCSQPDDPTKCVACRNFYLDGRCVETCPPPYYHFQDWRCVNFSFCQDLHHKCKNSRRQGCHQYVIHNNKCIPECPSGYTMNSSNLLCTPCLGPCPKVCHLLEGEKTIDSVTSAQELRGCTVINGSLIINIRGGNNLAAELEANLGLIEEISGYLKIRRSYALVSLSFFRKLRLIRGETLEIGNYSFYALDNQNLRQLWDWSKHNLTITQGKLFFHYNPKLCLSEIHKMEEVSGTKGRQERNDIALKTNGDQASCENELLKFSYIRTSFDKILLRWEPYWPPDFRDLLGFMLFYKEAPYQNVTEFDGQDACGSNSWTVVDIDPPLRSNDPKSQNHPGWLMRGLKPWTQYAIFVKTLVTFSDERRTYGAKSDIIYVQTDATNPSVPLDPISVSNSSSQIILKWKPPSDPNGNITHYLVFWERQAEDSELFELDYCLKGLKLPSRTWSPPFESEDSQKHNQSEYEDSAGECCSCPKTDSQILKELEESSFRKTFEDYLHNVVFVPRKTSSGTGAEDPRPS
Insulin receptor (Homo sapiens), sequence (P06213 763-1382 limits assumed): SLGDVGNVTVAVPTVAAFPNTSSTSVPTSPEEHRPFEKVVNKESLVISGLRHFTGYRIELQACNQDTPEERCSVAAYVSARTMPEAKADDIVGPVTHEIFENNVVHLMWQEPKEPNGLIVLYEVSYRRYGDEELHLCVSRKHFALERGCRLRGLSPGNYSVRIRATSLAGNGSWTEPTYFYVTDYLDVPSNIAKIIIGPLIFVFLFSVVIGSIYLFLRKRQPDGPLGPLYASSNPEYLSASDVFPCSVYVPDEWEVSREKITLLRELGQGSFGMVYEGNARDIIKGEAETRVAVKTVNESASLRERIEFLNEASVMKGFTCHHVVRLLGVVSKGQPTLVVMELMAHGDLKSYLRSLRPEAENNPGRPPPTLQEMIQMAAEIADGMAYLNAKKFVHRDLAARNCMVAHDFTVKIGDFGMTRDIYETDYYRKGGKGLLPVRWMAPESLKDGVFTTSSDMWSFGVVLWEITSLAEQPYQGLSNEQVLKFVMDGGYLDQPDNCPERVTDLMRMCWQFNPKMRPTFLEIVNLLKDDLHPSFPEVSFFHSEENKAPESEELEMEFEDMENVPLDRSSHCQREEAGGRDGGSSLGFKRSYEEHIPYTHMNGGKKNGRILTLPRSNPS

Insulin-like growth factor 1 receptor (Homo sapiens), sequence (P08069 31-736 limits assumed): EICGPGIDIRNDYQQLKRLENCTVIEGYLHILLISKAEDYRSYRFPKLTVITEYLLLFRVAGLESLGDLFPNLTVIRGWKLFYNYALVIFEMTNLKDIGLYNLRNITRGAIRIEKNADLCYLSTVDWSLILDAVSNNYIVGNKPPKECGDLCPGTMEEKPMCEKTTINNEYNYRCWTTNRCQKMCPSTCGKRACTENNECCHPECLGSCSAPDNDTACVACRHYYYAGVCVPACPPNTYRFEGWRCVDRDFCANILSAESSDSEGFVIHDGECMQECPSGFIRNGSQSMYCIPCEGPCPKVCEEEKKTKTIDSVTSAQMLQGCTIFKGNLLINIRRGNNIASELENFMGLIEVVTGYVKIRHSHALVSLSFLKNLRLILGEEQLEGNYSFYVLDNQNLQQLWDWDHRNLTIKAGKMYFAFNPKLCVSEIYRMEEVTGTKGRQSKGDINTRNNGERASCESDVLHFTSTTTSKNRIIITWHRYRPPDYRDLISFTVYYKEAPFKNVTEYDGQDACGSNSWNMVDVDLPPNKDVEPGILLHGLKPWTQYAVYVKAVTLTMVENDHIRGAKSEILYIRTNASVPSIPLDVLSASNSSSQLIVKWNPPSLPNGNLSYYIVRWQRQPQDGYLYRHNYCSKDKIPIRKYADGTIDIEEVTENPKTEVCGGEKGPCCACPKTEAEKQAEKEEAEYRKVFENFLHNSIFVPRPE
Insulin-like growth factor 1 receptor (Homo sapiens), sequence (P08069 741-1367 limits assumed): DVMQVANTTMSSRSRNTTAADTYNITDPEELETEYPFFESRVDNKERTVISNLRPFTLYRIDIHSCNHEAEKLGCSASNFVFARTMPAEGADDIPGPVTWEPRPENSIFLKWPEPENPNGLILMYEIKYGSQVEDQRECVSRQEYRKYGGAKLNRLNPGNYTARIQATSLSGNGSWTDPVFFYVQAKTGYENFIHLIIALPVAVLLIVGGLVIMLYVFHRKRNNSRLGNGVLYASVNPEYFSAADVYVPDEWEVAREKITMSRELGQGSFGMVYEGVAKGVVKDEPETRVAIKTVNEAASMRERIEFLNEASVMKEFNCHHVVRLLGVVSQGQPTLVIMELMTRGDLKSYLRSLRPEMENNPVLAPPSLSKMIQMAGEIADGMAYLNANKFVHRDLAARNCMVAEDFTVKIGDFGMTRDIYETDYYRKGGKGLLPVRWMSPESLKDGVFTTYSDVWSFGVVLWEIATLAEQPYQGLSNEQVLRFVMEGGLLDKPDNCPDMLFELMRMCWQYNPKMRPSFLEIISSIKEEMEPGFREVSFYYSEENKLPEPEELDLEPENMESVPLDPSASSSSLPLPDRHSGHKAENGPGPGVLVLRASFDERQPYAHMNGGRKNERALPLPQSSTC

With CCCC(=O)Oc1ccc2[nH]c(C(=O)c3cc4ccccc4[nH]3)cc2c1 the residual activity [1] was 63%, the residual activity [2] was 59% and the residual activity [3] was 79%. For the same compound, the residual activity [4] was 93%, the residual activity [5] was 93% and the residual activity [6] was 90%. It also gave a residual activity [7] of 104%, a residual activity [8] of 100% and a residual activity [9] of 93%. For the same compound, the residual activity [10] was 107%.
